# Unmarked numbers belong to inactive results. Results filed as inconclusive are left out. A call without a number means that no potency is given here. Calls of active or inactive are those of the source. Calls come from the whole dose curve; as a rule, active = well fitted curve in the direction sought with a large enough effect in the repeat runs; inconclusive = weak or mixed curves; inactive = no such curve, though single readings can be large; an effect the other way counts as inactive or inconclusive.
# Key:
# [1] = A CellTox Green Cytotoxicity Assay to monitor cytotoxicity in HEK293 cells - 40 hour (AID 1224871); note: nearly all actives have a fitted effect of over 45% in size
# Outline: (§1)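 HEK293 cells, 600/well, were preincubated 5 hours and then exposed to compounds at 37 C for up to 40 hours. A cell-impermeant cyanine dye staining dead-cell DNA was read by fluorescence at 0, 8, 16, 24, 32 and 40 h time points.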
# [2] = qHTS RealTime-Glo MT Cell Viability Assay in HEK293 cells - 16 hour (AID 1224872); note: top concentration of the series differs between compounds; nearly all actives have a fitted effect of over 50% in size
# Outline: (§2)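 Nonlytic real-time viability readout: viable cells convert prosubstrate to NanoLuc substrate, giving luminescence proportional to live cell number. HEK293, 600 cells/well, compound added after 5 h, continuous culture at 37 C.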
# [3] = qHTS RealTime-Glo MT Cell Viability Assay in HepG2 cells - 8 hour (AID 1224873); note: nearly all actives have a fitted effect of over 55% in size
# Outline: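 HepG2 cells mixed with RealTime-Glo MT reagents (NanoLuc plus cell-permeant prosubstrate) were seeded at 600 cells/well, incubated 5 h at 37 C/5% CO2, then pinned with compounds in DMSO; nonlytic luminescence tracked viability during 40 h treatment.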
# [4] = qHTS RealTime-Glo MT Cell Viability Assay in HEK293 cells - 40 hour (AID 1224874); conditions: RealTime-Glo luminescence; max response: stronger effect = lower value; note: nearly all actives have a fitted effect of over 50% in size
# Outline: (§3)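 600 cells/well were plated with the nonlytic NanoLuc/prosubstrate reagent, pre-incubated 5 h, then given 23 nL of compound in DMSO. Incubation at 37 C for 40 h, with luminescence from viable-cell-reduced substrate read repeatedly from 0 h.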
# [5] = A CellTox Green Cytotoxicity Assay to monitor cytotoxicity in HEK293 cells - 24 hour (AID 1224875); note: series mostly up to about 77 µM; nearly all actives have a fitted effect of over 45% in size
# Outline: as §1
# [6] = A CellTox Green Cytotoxicity Assay to monitor cytotoxicity in HepG2 cells - 16 hour (AID 1224876); note: nearly all actives have a fitted effect of over 45% in size
# Outline: (§4)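 HepG2 cells, 600/well, preincubated 5 h with CellTox Green dye, then exposed to Tox21 compounds in DMSO at 37 C for up to 40 h. Dead-cell DNA fluorescence read at the indicated time point.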
# [7] = qHTS RealTime-Glo MT Cell Viability Assay in HepG2 cells - 32 hour (AID 1224877); note: nearly all actives have a fitted effect of over 55% in size; note: potency is the fitted concentration of half-maximal effect
# Outline: (§5)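 Luminescence read-out: viable HepG2 cells reduce a prosubstrate to a NanoLuc substrate, giving a signal proportional to live cell number. Reads taken at 0, 8, 16, 24, 32 and 40 h of compound exposure at 37 C.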
# [8] = A CellTox Green Cytotoxicity Assay to monitor cytotoxicity in HepG2 cells - 24 hour (AID 1224878); note: nearly all actives have a fitted effect of over 45% in size
# Outline: as §4
# [9] = A CellTox Green Cytotoxicity Assay to monitor cytotoxicity in HepG2 cells - 40 hour (AID 1224879); note: nearly all actives have a fitted effect of over 40% in size
# Outline: as §4
# [10] = qHTS RealTime-Glo MT Cell Viability Assay in HEK293 cells - 0 hour (AID 1224880)
# Outline: as §3
# [11] = A CellTox Green Cytotoxicity Assay to monitor cytotoxicity in HEK293 cells - 32 hour (AID 1224881); note: nearly all actives have a fitted effect of over 40% in size
# Outline: as §1
# [12] = A CellTox Green Cytotoxicity Assay to monitor cytotoxicity in HepG2 cells - 0 hour (AID 1224882); note: nearly all actives have a fitted effect of over 35% in size
# Outline: as §4
# [13] = A CellTox Green Cytotoxicity Assay to monitor cytotoxicity in HepG2 cells - 32 hour (AID 1224883); note: nearly all actives have a fitted effect of over 50% in size
# Outline: as §4
# [14] = A CellTox Green Cytotoxicity Assay to monitor cytotoxicity in HEK293 cells - 8 hour (AID 1224884); note: nearly all actives have a fitted effect of over 35% in size
# Outline: as §1
# [15] = qHTS RealTime-Glo MT Cell Viability Assay in HepG2 cells - 16 hour (AID 1224885); note: nearly all actives have a fitted effect of over 50% in size
# Outline: as §5
# [16] = qHTS RealTime-Glo MT Cell Viability Assay in HEK293 cells - 24 hour (AID 1224886)
# Outline: as §2
# [17] = qHTS RealTime-Glo MT Cell Viability Assay in HEK293 cells - 8 hour (AID 1224887)
# Outline: as §3
# [18] = A CellTox Green Cytotoxicity Assay to monitor cytotoxicity in HEK293 cells - 16 hour (AID 1224888); note: nearly all actives have a fitted effect of over 35% in size
# Outline: as §1
# [19] = qHTS RealTime-Glo MT Cell Viability Assay in HepG2 cells - 0 hour (AID 1224889); note: nearly all actives have a fitted effect of over 50% in size
# Outline: as §5
# [20] = A CellTox Green Cytotoxicity Assay to monitor cytotoxicity in HepG2 cells - 8 hour (AID 1224890); note: nearly all actives have a fitted effect of over 45% in size
# Outline: as §4
structure (smiles),measurement,setting,value
CCOc1nc(C(Cl)(Cl)Cl)ns1,Potency,[1],inactive
same,Potency,[2],inactive
same,Potency,[3],inactive
same,max response,[4],3%
same,Potency,[5],inactive
same,Potency,[6],inactive
same,Potency,[7],inactive
same,Potency,[8],inactive
same,Potency,[9],inactive
same,outcome,[10],inactive
same,Potency,[11],inactive
same,outcome,[12],inactive
same,Potency,[13],inactive
same,Potency,[14],inactive
same,Potency,[15],inactive
same,Potency,[16],inactive
same,Potency,[17],inactive
same,Potency,[18],inactive
same,Potency,[19],inactive
same,Potency,[20],inactive
COP(N)(=S)Oc1ccccc1C(=O)OC(C)C (stereo not given),Potency,[1],inactive
same,Potency,[2],inactive
same,Potency,[3],inactive
same,max response,[4],-8.89%
same,Potency,[5],inactive
same,Potency,[6],inactive
same,Potency,[7],inactive
same,Potency,[8],inactive
same,Potency,[9],inactive
same,outcome,[10],inactive
same,Potency,[11],inactive
same,outcome,[12],inactive
same,Potency,[13],inactive
same,Potency,[14],inactive
same,Potency,[15],inactive
same,Potency,[16],inactive
same,Potency,[17],inactive
same,Potency,[18],inactive
same,Potency,[19],inactive
same,Potency,[20],inactive
CCC(=O)c1ccccc1,Potency,[1],inactive
same,Potency,[2],inactive
same,Potency,[3],inactive
same,max response,[4],5.66%
same,Potency,[5],inactive
same,Potency,[6],inactive
same,Potency,[7],inactive
same,Potency,[8],inactive
same,Potency,[9],inactive
same,outcome,[10],inactive
same,Potency,[11],inactive
same,outcome,[12],inactive
same,Potency,[13],inactive
same,Potency,[14],inactive
same,Potency,[15],inactive
same,Potency,[16],inactive
same,Potency,[17],inactive
same,Potency,[18],inactive
same,Potency,[19],inactive
same,Potency,[20],inactive
CCCCCCI,Potency,[1],inactive
same,Potency,[2],inactive
same,Potency,[3],inactive
same,max response,[4],-0.352%
same,Potency,[5],inactive
same,Potency,[6],inactive
same,Potency,[7],34.7 µM (active)
same,Potency,[8],inactive
same,Potency,[9],inactive
same,outcome,[10],inactive
same,Potency,[11],inactive
same,outcome,[12],inactive
same,Potency,[13],inactive
same,Potency,[14],inactive
same,Potency,[15],inactive
same,Potency,[16],inactive
same,Potency,[17],inactive
same,Potency,[18],inactive
same,Potency,[19],inactive
same,Potency,[20],inactive
CN1C[C@@H](NS(=O)(=O)N(C)C)C[C@@H]2c3cccc4c3c(cn4C)C[C@H]21,Potency,[1],inactive
same,Potency,[2],inactive
same,Potency,[3],inactive
same,max response,[4],-20.7%
same,Potency,[5],inactive
same,Potency,[6],inactive
same,Potency,[7],inactive
same,Potency,[8],inactive
same,Potency,[9],inactive
same,outcome,[10],inactive
same,Potency,[11],inactive
same,outcome,[12],inactive
same,Potency,[13],inactive
same,Potency,[14],inactive
same,Potency,[15],inactive
same,Potency,[16],inactive
same,Potency,[17],inactive
same,Potency,[18],inactive
same,Potency,[19],inactive
same,Potency,[20],inactive
CCC(=O)C(CCN(C)C)(c1ccccc1)c1ccccc1,Potency,[1],inactive
same,Potency,[2],inactive
same,Potency,[3],inactive
same,max response,[4],-20.5%
same,Potency,[5],inactive
same,Potency,[6],inactive
same,Potency,[7],inactive
same,Potency,[8],inactive
same,Potency,[9],inactive
same,outcome,[10],inactive
same,Potency,[11],inactive
same,outcome,[12],inactive
same,Potency,[13],inactive
same,Potency,[14],inactive
same,Potency,[15],inactive
same,Potency,[16],inactive
same,Potency,[17],inactive
same,Potency,[18],inactive
same,Potency,[19],inactive
same,Potency,[20],inactive
CNNC,Potency,[1],inactive
same,Potency,[2],inactive
same,Potency,[3],inactive
same,max response,[4],-7.62%
same,Potency,[5],inactive
same,Potency,[6],inactive
same,Potency,[7],inactive
same,Potency,[8],inactive
same,Potency,[9],inactive
same,outcome,[10],inactive
same,Potency,[11],inactive
same,outcome,[12],inactive
same,Potency,[13],inactive
same,Potency,[14],inactive
same,Potency,[15],inactive
same,Potency,[16],inactive
same,Potency,[17],inactive
same,Potency,[18],inactive
same,Potency,[19],inactive
same,Potency,[20],inactive
OC(c1ccccc1)(c1ccccc1)C1CCNCC1,Potency,[1],inactive
same,Potency,[2],inactive
same,Potency,[3],inactive
same,max response,[4],-12.9%
same,Potency,[5],inactive
same,Potency,[6],inactive
same,Potency,[7],inactive
same,Potency,[8],inactive
same,Potency,[9],inactive
same,outcome,[10],inactive
same,Potency,[11],inactive
same,outcome,[12],inactive
same,Potency,[13],inactive
same,Potency,[14],inactive
same,Potency,[15],inactive
same,Potency,[16],inactive
same,Potency,[17],inactive
same,Potency,[18],inactive
same,Potency,[19],inactive
same,Potency,[20],inactive
ClCCOCOCCCl,Potency,[1],inactive
same,Potency,[2],inactive
same,Potency,[3],inactive
same,max response,[4],-5.52%
same,Potency,[5],inactive
same,Potency,[6],inactive
same,Potency,[7],inactive
same,Potency,[8],inactive
same,Potency,[9],inactive
same,outcome,[10],inactive
same,Potency,[11],inactive
same,outcome,[12],inactive
same,Potency,[13],inactive
same,Potency,[14],inactive
same,Potency,[15],inactive
same,Potency,[16],inactive
same,Potency,[17],inactive
same,Potency,[18],inactive
same,Potency,[19],inactive
same,Potency,[20],inactive
CCS(=O)(=O)C(C)(C)S(=O)(=O)CC,Potency,[1],inactive
same,Potency,[2],inactive
same,Potency,[3],inactive
same,max response,[4],3.47%
same,Potency,[5],inactive
same,Potency,[6],inactive
same,Potency,[7],inactive
same,Potency,[8],inactive
same,Potency,[9],inactive
same,outcome,[10],inactive
same,Potency,[11],inactive
same,outcome,[12],inactive
same,Potency,[13],inactive
same,Potency,[14],inactive
same,Potency,[15],inactive
same,Potency,[16],inactive
same,Potency,[17],inactive
same,Potency,[18],inactive
same,Potency,[19],inactive
same,Potency,[20],inactive
CC1=C(C(=O)O)N2C(=O)[C@@H](N)[C@H]2SC1,cytotoxicity increase,[1],-14.9% [at 15.8 µM]
same,"activity change, negative = cytotoxicity",[2],1.93% [at 15.8 µM]
same,"viability change, negative = cytotoxic",[3],1.32% [at 15.8 µM]
same,max response,[4],1.69%
same,activity change,[5],"-5.37% [at 15.8 µM, stronger effect = higher value]"
same,cytotoxicity increase,[6],-9.17% [at 15.8 µM]
same,"activity change, negative = cytotoxic",[7],1.22% [at 15.8 µM]
same,cytotoxicity,[8],-8.35% [at 15.8 µM]
same,cytotoxicity increase,[9],-6.02% [at 15.8 µM]
same,"activity change, negative = cytotoxicity",[10],1.57% [at 15.8 µM]
same,cytotoxicity increase,[11],-10.4% [at 15.8 µM]
same,cytotoxicity,[12],-6.07% [at 15.8 µM]
same,cytotoxicity increase,[13],-8.31% [at 15.8 µM]
same,cytotoxicity increase,[14],-10.6% [at 15.8 µM]
same,"activity change, negative = cytotoxic",[15],0.0678% [at 15.8 µM]
same,"activity change, negative = cytotoxicity",[16],-0.764% [at 15.8 µM]
same,"activity change, negative = cytotoxicity",[17],-0.746% [at 15.8 µM]
same,activity change,[18],"-1.57% [at 15.8 µM, stronger effect = higher value]"
same,"activity change, negative = cytotoxicity",[19],-0.386% [at 15.8 µM]
same,cytotoxicity increase,[20],-7.33% [at 15.8 µM]
O=C(Nc1ccccc1)c1ccccc1I,Potency,[1],inactive
same,Potency,[2],inactive
same,Potency,[3],inactive
same,max response,[4],-14.8%
same,Potency,[5],inactive
same,Potency,[6],inactive
same,Potency,[7],inactive
same,Potency,[8],inactive
same,Potency,[9],inactive
same,outcome,[10],inactive
same,Potency,[11],inactive
same,outcome,[12],inactive
same,Potency,[13],inactive
same,Potency,[14],inactive
same,Potency,[15],inactive
same,Potency,[16],inactive
same,Potency,[17],inactive
same,Potency,[18],inactive
same,Potency,[19],inactive
same,Potency,[20],inactive
NC(=O)O,Potency,[1],inactive
same,Potency,[2],inactive
same,Potency,[3],inactive
same,max response,[4],3.48%
same,Potency,[5],inactive
same,Potency,[6],inactive
same,Potency,[7],inactive
same,Potency,[8],inactive
same,Potency,[9],inactive
same,outcome,[10],inactive
same,Potency,[11],inactive
same,outcome,[12],inactive
same,Potency,[13],inactive
same,Potency,[14],inactive
same,Potency,[15],inactive
same,Potency,[16],inactive
same,Potency,[17],inactive
same,Potency,[18],inactive
same,Potency,[19],inactive
same,Potency,[20],inactive

# Source: PubChem BioAssay (Tox21)
